# Assay outcomes (PubChem BioAssay)
# IDE exosite FP = exo-site inhibitors of human IDE, primary screen, biochemical, fluorescence anisotropy, probe displacement; Insulin-degrading enzyme (Homo sapiens), P14735; purified IDE, FL-6b probe fluorescence polarization; stronger effect = lower value; z-score at 20 µM; 17,000 compounds, 6.3% hits; AID 1259349, 2017;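 active means z-score of -3 or lower, meaning strong loss of probe binding signal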;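 further: His-tagged human IDE residues 42-1019 made in E. coli with 30 nM FL-6b probe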
# Target sequence (P14735 42-1019 limits assumed): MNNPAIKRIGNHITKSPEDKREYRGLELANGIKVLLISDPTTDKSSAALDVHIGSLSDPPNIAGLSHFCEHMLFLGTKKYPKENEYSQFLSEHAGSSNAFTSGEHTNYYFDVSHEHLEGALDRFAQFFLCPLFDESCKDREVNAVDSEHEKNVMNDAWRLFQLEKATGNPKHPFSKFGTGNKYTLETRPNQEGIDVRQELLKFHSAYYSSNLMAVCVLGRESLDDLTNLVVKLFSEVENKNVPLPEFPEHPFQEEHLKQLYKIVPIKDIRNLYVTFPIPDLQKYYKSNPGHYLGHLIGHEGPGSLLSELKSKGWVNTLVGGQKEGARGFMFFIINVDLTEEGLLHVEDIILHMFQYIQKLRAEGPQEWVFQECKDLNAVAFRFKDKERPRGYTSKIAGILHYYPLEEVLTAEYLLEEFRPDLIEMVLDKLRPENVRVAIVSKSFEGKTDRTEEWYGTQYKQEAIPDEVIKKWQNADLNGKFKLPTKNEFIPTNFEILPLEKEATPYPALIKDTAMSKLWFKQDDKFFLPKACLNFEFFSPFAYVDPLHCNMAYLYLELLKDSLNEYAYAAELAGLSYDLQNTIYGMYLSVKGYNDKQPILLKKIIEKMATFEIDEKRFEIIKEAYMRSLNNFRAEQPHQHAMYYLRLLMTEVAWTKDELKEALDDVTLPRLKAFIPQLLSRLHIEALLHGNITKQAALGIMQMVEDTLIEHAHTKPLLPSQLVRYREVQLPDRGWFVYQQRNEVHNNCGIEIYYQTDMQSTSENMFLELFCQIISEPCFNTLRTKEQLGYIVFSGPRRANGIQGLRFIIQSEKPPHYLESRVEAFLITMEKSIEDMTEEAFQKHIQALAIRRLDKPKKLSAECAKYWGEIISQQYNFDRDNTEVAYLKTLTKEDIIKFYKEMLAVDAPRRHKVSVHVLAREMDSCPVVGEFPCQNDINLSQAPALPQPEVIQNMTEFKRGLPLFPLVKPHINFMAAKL
# Active calls of the source: *; ! = not active in a repeat. Only a selection was taken, and hits are over-represented in it overall.
SMILES,IDE exosite FP
O=C(c1ccccc1)N1CC(=O)N2[C@H](CO)[C@H](c3ccc(-c4ccccc4)cc3)[C@@H]2C1,-0.84
Cn1cnc(S(=O)(=O)N2[C@@H]3CNC[C@H]2C3c2ccc(-c3ccncc3)cc2)c1 (stereo not given in full),4.8
CCC(=O)N1CCCCN2[C@@H](CO)[C@@H](c3ccc(C#Cc4ccccc4F)cc3)[C@@H]2C1,-8.2*
COc1ccc(-c2ccc([C@@H]3[C@H]4CN(C(=O)C5CC5)CC(=O)N4[C@H]3CO)cc2)cc1,-2.4
COc1cccc(S(=O)(=O)Nc2ccc3c(c2)C(=O)N(C)[C@H]2CC[C@@H](CC(=O)NCC4CCCCC4)O[C@H]2CO3)c1,-1.7
COCC(=O)N1CCCCN2[C@@H](CO)[C@@H](c3ccc(C#Cc4ccccc4)cc3)[C@@H]2C1,-8.5*
O=S(=O)(c1ccccc1)N1CCCCN2[C@@H](CO)[C@H](c3ccc(-c4ccccc4)cc3)[C@@H]2C1,1.6
COCC#Cc1ccc([C@H]2[C@H]3CN(C(=O)COC)CCCCN3[C@H]2CO)cc1,2.4
COc1ccccc1C#Cc1ccc([C@@H]2[C@H](C#N)N(C(=O)C3CCCCC3)[C@H]2CO)cc1,-6.6*
COc1cccc(NC(=O)Nc2ccc3c(c2)C(=O)N(C)C[C@H](OC)[C@@H](C)CN[C@H](C)CO3)c1,-1.2
O=C(c1ccncc1)N1CC(=O)N2[C@@H](CO)[C@@H](c3ccc(-c4ccccc4)cc3)[C@@H]2C1,3.3
COc1ccc2c3c([nH]c2c1)[C@@H](CO)NCC31CN(C(=O)Nc2ccc3c(c2)OCO3)C1,-0.42
O=C(Nc1ccccc1F)N1CC(=O)N2[C@H](CO)[C@H](c3ccc(C#CC4CCCC4)cc3)[C@H]2C1,4.5
CC(=O)NC[C@@H]1[C@@H](c2ccc(-c3cccnc3)cc2)[C@@H](CO)N1C(=O)CC1CC1,-0.4
Cc1ccccc1-c1ccc([C@@H]2[C@@H](CO)N3CCCCN(C(=O)Nc4ccccc4)C[C@@H]23)cc1,1.2
CCCC#Cc1ccc([C@H]2[C@@H](CO)N3C(=O)CN(C(=O)CN4CCOCC4)C[C@H]23)cc1,2.3
O=C(c1cccc(F)c1)N1CCCCN2[C@H](CO)[C@H](c3ccc(/C=C/c4ccccc4)cc3)[C@H]2C1,1.3
C[C@H](CO)N1C[C@H](C)[C@H](CN(C)C(=O)c2cnccn2)Oc2cc(C#CCC3CCCC3)ccc2S1(=O)=O,0.17
O=C(Nc1ccccc1)N1CCCCN2[C@H](CO)[C@H](c3ccc(-c4ccccc4)cc3)[C@@H]2C1,0.35
COc1ccccc1C#Cc1ccc([C@@H]2[C@@H](C#N)N(C(=O)C3CCCCC3)[C@@H]2CO)cc1,-8.6*
O=S(=O)(Cc1ccccc1)N1CCCCN2[C@H](C1)[C@@H](c1ccc(-c3ccccc3)cc1)[C@@H]2CO,-0.2
COc1ccc(-c2ccc([C@H]3[C@@H](CO)N4C(=O)CN(C(=O)Cc5ccccn5)C[C@@H]34)cc2)cc1,0.65
COc1cccc(NC(=O)Nc2ccc3c(c2)C(=O)N(C)C[C@H](OC)[C@H](C)CN[C@@H](C)CO3)c1,-1.9
N#C[C@@H]1[C@@H](c2ccc(-c3cncnc3)cc2)[C@H](CO)N1C(=O)C1CCOCC1,3.7
CO[C@H]1CN(C)C(=O)c2ccc(NC(=O)c3nc4ccccc4s3)cc2OC[C@@H](C)N(Cc2cccnc2)C[C@H]1C,-0.67
SMILES,IDE exosite FP
COc1ccc(CN2CC3(CCN(C(=O)Cc4ccncc4)CC3)c3c([nH]c4cc(OC)ccc34)[C@@H]2CO)cc1,-3.1*
COc1cccc(-c2ccc([C@H]3[C@@H](CO)N4CCCCN(S(=O)(=O)c5cccs5)C[C@H]34)cc2)c1,0.91
COc1ccccc1C#Cc1ccc([C@H]2[C@@H](C#N)N(C(=O)C3CC3)[C@@H]2CO)cc1,-5.3*
N#C[C@@H]1[C@@H](c2ccc(-c3ccccc3)cc2)[C@H](CO)N1C(=O)Cc1ccccc1,3.9
COc1cccc(-c2ccc([C@@H]3[C@@H](CO)N4CCCCN(Cc5cncnc5)C[C@H]34)cc2)c1,0.32
CCCC(=O)N1CCC2(CC1)CN[C@@H](CO)c1[nH]c3cc(OC)ccc3c12,0.32
COc1ccccc1-c1ccc([C@H]2[C@H](C#N)N(C(=O)C3CCC3)[C@H]2CO)cc1,-8.1*
Cc1ccccc1-c1ccc([C@@H]2[C@@H](CO)N3CCCCN(S(=O)(=O)Cc4ccccc4)C[C@H]23)cc1,0.96
O=C(NC[C@@H]1[C@H](c2ccccc2)[C@H](CO)N1CC1CCCC1)c1ccccc1,2.5
COCC(=O)N1CCCCN2[C@H](C1)[C@@H](c1ccc(-c3cccc(C)c3)cc1)[C@@H]2CO,-5*
O=C(Nc1ccccc1)N1CC(=O)N2[C@H](CO)[C@H](c3ccc(C#Cc4cccnc4)cc3)[C@@H]2C1,-1.5
O=S(=O)(c1ccccc1)N1CC2(C1)[C@@H](c1ccccc1)[C@@H](CO)N2CC1CCOCC1,1
C[C@H](CO)N1C[C@H](C)[C@H](CN(C)C(=O)NC2CCCCC2)Oc2ccc(N(C)C)cc2CC1=O,-0.31
O=C(c1ccccc1)N1CC(=O)N2[C@@H](CO)[C@H](c3ccc(-c4ccccc4)cc3)[C@@H]2C1,-2.6
COc1ccc2c3c(n(C)c2c1)[C@H](CO)N(Cc1ccccc1Cl)CC31CCN(C(=O)CC2CC2)CC1,-4.1*
CNC(=O)C[C@H]1CC[C@@H]2[C@H](COc3ccc(NC(=O)c4ccccc4F)cc3C(=O)N2C)O1,0.45
CN(C)C(=O)c1cccc(-c2ccc(C3[C@@H]4CN(Cc5nccs5)C[C@H]3N4)cc2)c1 (stereo not given in full),-3.2*!
CN(C)CC(=O)N1[C@H](C#N)[C@H](c2ccccc2-c2cccc(C(=O)N(C)C)c2)[C@H]1CO,2.1
O=C(Cc1cccnc1)N1CC(=O)N2[C@H](CO)[C@H](c3ccc(C#CC4CCCCC4)cc3)[C@@H]2C1,-2.3
O=C1[C@H](Cc2ccc(C(F)(F)F)cc2)CCn2nncc2COC[C@H]2CCCCN12,2.4
O=S(=O)(c1ccc(F)cc1)N1CCCCN2[C@@H](CO)[C@@H](c3ccc(-c4ccccc4)cc3)[C@@H]2C1,0.93
CO[C@H]1CC[C@@H]2CCOc3c(C#N)cccc3C(=O)N(C)C[C@H](OC)[C@@H](C)C(=O)N(C)C[C@H]1O2,1
O=C(C1CCCCC1)N1CC(=O)N2[C@@H](CO)[C@@H](c3ccc(-c4cccnc4)cc3)[C@@H]2C1,-0.39
COc1ccc(C#Cc2ccc([C@@H]3[C@@H](CO)N4C(=O)CN(C(=O)c5ccccc5)C[C@@H]34)cc2)cc1,3.1
COc1ccc(S(=O)(=O)Nc2ccc3c(c2)C(=O)N([C@@H](C)CO)C[C@@H](C)[C@@H](CN(C)C(=O)Nc2c(C)noc2C)OCCCC[C@@H](C)O3)cc1,1.1
SMILES,IDE exosite FP
COc1cccc(C(=O)Nc2ccc3c(c2)C(=O)N(C)C[C@@H](OC)[C@H](C)CN(C(=O)C2CC2)[C@H](C)CO3)c1,0.051
OC[C@H]1[C@H](c2ccc(-c3ccccc3)cc2)[C@@H]2CN(Cc3cncnc3)CCCCN12,0.39
COc1ccccc1NC(=O)N1CC(=O)N2[C@H](CO)[C@H](c3ccc(C#CC4CC4)cc3)[C@H]2C1,1.7
O=C(NC1CCCCC1)N1CC(=O)N2[C@H](CO)[C@@H](c3ccc(/C=C/c4ccccc4)cc3)[C@@H]2C1,-3.6*
COc1ccc(-c2ccccc2[C@H]2[C@@H](CO)N(C(=O)C3CC3)[C@H]2C#N)cc1,4
N#C[C@H]1[C@H](c2ccc(-c3ccccc3F)cc2)[C@H](CO)N1C(=O)c1ccccn1,-3.1*
COc1cccc(-c2ccc([C@H]3[C@@H](CO)N4CCCCN(S(=O)(=O)c5cccs5)C[C@@H]34)cc2)c1,2
